Shown are actives, neighbours in structure and some others; about 0.88% of the full set was active somewhere.
TRHR PAM – allosteric enhancers of human TRH receptor; P34981; TRHR cells, fluo-8 calcium fluorescence, EC20 TRH enhancement; enhancement, % at 2 µM; 360,000 tested, 0.66% active; in the data active means enhancement above about 30%
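Enhancer read-out: after compound pinning and an initial kinetic agonist-mode read, an EC20 of TRH (10 nM final) was injected and fluo-8 calcium signal (Ex 480/Em 530) followed at 1 s/cycle for 100 cycles in TRHR-expressing cells.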
IL2 activator – IL-2 activation; IL-2 activation reporter assay, cell-based qHTS; stimulated with anti-CD3/CD4/CD28 beads; in transgenic mouse T cells; 360,000 tested, 0.065% active; activation, % (series mostly up to about 46 µM); in the data active means activation above about 50%; inconclusive means mostly about 30% to 49%
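Quantitative HTS in unstimulated transgenic mouse T cells, with memory T cells as non-tolerant control and PMA/ionomycin as tolerance-bypass control. Compound pretreatment lasted 60 minutes before 18 h bead stimulation; EGFP/DsRed fluorescence read.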
MBNL1 CUG block – blocks human MBNL1 binding to CUG repeat RNA. Q9NR56. TR-FRET MBNL1-His/biotin-(CUG)12 binding, 665/545 ratio. Potency, µM (top dose mostly 57.5 µM), most hits filed as inhibitors. 280,000 tested, 0.036% active. AID 2675; active means well fitted inhibition curve with a large enough effect in the signal ratio, with a control signal flat, not every such curve was filed as active; inconclusive means small, poorly fitted or top-dose-only effect, or effect the other way, or a change in a side signal; inactive means no such curve, though single readings can be large or run the other way; the % refers to the signal ratio
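Ratiometric TR-FRET (665 over 545 nm, excitation 340 nm) tracks disruption of MBNL1-His/biotin-(CUG)12 complex after 60 min at room temperature, with compounds at 92 nM to 58 uM final.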
Epigenetic derep – epigenetic control regulation, reporter derepression. 280,000 tested, 0.2% active. Potency, µM (highest dose often 53.9 µM), usual class: activators. murine LDR cells, GFP reporter derepression, 30 h; further: nearly all actives have a fitted effect of over 60% in size
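GFP-positive cell count by laser-scanning cytometry (objects 20–120 um) after 30 h, 37 C compound exposure of murine LDR cells; reporter is CMV-GFP integrated at a silenced locus, inducible by HDAC or DNMT inhibitors.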
CBFb-RUNX1 inh – CBF-beta/RUNX1 interaction disruption; Q01196+Q13951; AlphaScreen CBFb-His/RUNX1-biotin binding, biochemical; Potency, µM (doses to about 59.8 µM), hits mostly inhibitors; 230,000 tested, under 10 active
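Bead-based AlphaScreen assay; binding partners His-tagged CBF-beta and biotinylated RUNX1 at 30 nM each. Compound exposure 15 min after a 20-min protein preincubation; bead step 90 min; all steps at room temperature.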
TRHR agonist – TRH receptor (human) agonism | P34981 | TRHR cells, calcium flux fluo-8, FDSS agonist mode | activation, % at 2 µM | 360,000 tested, 0.18% active | AID 493084; in the data active means activation above about 30%
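Steps: seed TRHR cells overnight; add fluo-8 no-wash Ca dye, RT 30 min–1.5 h; record 10 s baseline; pin-transfer compounds; monitor fluorescence 1 cycle/s for the agonist window. Calcium increases flag candidate agonists.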
Each line names hits and unclear results; the compound was inactive in the other large screens. Unless noted, the call rests on the fitted dose curve; in most records, active means well fitted curve in the direction sought with a large enough effect; inconclusive means small, poorly fitted or top-dose-only effect, or another doubt; inactive means no such curve, though single readings can be large; an effect the other way counts as inactive or inconclusive.

C#Cc1nc(Nc2cccc(Cl)c2)nc(NC2CCCC2)n1	none (no result: IL2 activator, MBNL1 CUG block, Epigenetic derep, CBFb-RUNX1 inh)
COc1ccc(/C=N/NC(=O)CNc2n[nH]c(=O)[nH]c2=O)cc1OC	TRHR PAM 34
COc1ccc(Cl)cc1S(=O)(=O)Nc1cccc(-c2ccc(N3CCOCC3)nn2)c1	TRHR PAM 32.1 (no result: IL2 activator, MBNL1 CUG block, CBFb-RUNX1 inh)
Cc1ccc(CCNC(=O)CCc2cn(Cc3ccccc3C)c3ccccc23)cc1	none (no result: IL2 activator, MBNL1 CUG block, CBFb-RUNX1 inh)
COc1ccc(C(=O)Nc2nc3n(n2)C(c2ccc(Cl)cc2)C=C(c2ccccc2)N3)cc1OC (stereo unspecified)	TRHR agonist 30 (no result: IL2 activator, MBNL1 CUG block, CBFb-RUNX1 inh)
COc1ccc(CCNC(=O)c2sc3nc4n(c(=O)c3c2C)CCCC4)cc1OC	none (no result: IL2 activator, MBNL1 CUG block, CBFb-RUNX1 inh)
CCOc1ccc2oc(C(=O)OCC(=O)N3C(C)CCCC3C)c(C)c2c1 (stereo unspecified)	none (no result: MBNL1 CUG block, Epigenetic derep, CBFb-RUNX1 inh)
CN(C)CCCNC(=O)c1cc(C(=O)Cc2ccccc2)c[nH]1	TRHR PAM 34
COCCCN(C(=S)Nc1cccc(Cl)c1)C(C)c1ccncc1 (stereo unspecified)	TRHR PAM 37, MBNL1 CUG block inconclusive
COC(=O)c1ccc(OCC2c3cc(OC)c(OC)cc3CCN2C(=O)COc2ccc(Cl)cc2)cc1 (stereo unspecified)	none (no result: IL2 activator, MBNL1 CUG block, CBFb-RUNX1 inh)
CC(=O)Oc1ccc2c(C)cc(=O)oc2c1	none
COc1ccc(C(=O)c2sc3nc4c(c(C(F)(F)F)c3c2N)CN(C(C)=O)CC4)cc1OC	none (no result: IL2 activator, MBNL1 CUG block, CBFb-RUNX1 inh)
COc1ccc2c(c1)c(/C=C/c1cc[n+](C)cc1)cn2C	IL2 activator 238.2, MBNL1 CUG block inconclusive (no result: Epigenetic derep, CBFb-RUNX1 inh)
COc1ccc2c(/C=C/c3cc[n+](C)cc3)c[nH]c2c1	MBNL1 CUG block inconclusive (no result: Epigenetic derep, CBFb-RUNX1 inh)
CCOC(=O)c1cc2n(c1/N=C/N(C)C)-c1ccccc1C2=O	MBNL1 CUG block inconclusive, TRHR agonist 85
CSc1ccc(CCNC(=O)c2csc3c2CCCCC3)cc1	none (no result: IL2 activator, MBNL1 CUG block, CBFb-RUNX1 inh)
CC(=O)NNC(=S)NC(=O)C(c1ccccc1)c1ccccc1	Epigenetic derep inconclusive
Cn1c(=O)c(C=Nc2ccccc2)c(O)c2ccccc21	none (no result: IL2 activator)
O=C1/C(=C\c2c(NCCOCCO)nc3ccccn3c2=O)SC(=S)N1Cc1ccco1	TRHR agonist 33 (no result: Epigenetic derep, CBFb-RUNX1 inh)
COc1ccc(N=Cc2c(OC)ccc3ccccc23)cc1	none (no result: TRHR PAM, MBNL1 CUG block, Epigenetic derep, CBFb-RUNX1 inh, TRHR agonist)
C=CCn1c(=O)c(C(=O)OCC)c(O)c2ccccc21	none
COc1ccc(N=Cc2c(O)c3ccccc3n2C(C)=O)cc1	MBNL1 CUG block inconclusive, TRHR agonist 34.1
Cn1c(CCN2CCN(c3ccccc3)CC2)nc2cc(NC(=O)c3ccco3)ccc21	TRHR PAM 33.4
CCCn1c(=O)c(C(=O)OCC)c(O)c2cc(Br)ccc21	TRHR PAM 31.7
Cc1ccc(-c2cn3nc(N4CCCC(C(=O)NCc5ccccc5F)C4)sc3n2)cc1 (stereo unspecified)	TRHR PAM 30 (no result: IL2 activator, MBNL1 CUG block, CBFb-RUNX1 inh)
CC(=O)c1cccc(NC(=S)NCc2ccco2)c1	none
CC(=O)N1CCc2nc3sc(C(=O)c4ccc(F)cc4)c(N)c3c(C(F)(F)F)c2C1	Epigenetic derep inconclusive, TRHR agonist 36.6 (no result: IL2 activator, MBNL1 CUG block, CBFb-RUNX1 inh)
O=C1C2C3C=CC(C3)C2C(=O)N1CCCCCCN1C(=O)C2C3C=CC(C3)C2C1=O (stereo unspecified)	TRHR PAM 32
N[C@](CC1c2ccccc2Oc2ccccc21)(C(=O)O)[C@H]1C[C@@H]1C(=O)O	none (no result: TRHR PAM, IL2 activator, MBNL1 CUG block, TRHR agonist)
O=C(O)CCN1C(=O)C2C3C=CC(C3)C2C1=O (stereo unspecified)	none
CCOC(=O)c1c(-c2ccccc2)csc1NC(=O)/C(C#N)=C/c1ccc(O)c(OC)c1	IL2 activator 57.6, Epigenetic derep 25.1µM
COc1ccc(CCNC(=O)Cn2c(=O)n(-c3ccc(OC)c(OC)c3)c(=O)c3ccccc32)cc1OC	none (no result: IL2 activator, MBNL1 CUG block, CBFb-RUNX1 inh)
CCn1cnc2c(Nc3ccc(CCC(=O)N=C(N)N)cc3)nc(C#N)nc21	none (no result: IL2 activator, MBNL1 CUG block, Epigenetic derep, CBFb-RUNX1 inh)
COc1ccc(C(=O)Nc2cccc(-c3ccc(N4CCOCC4)nn3)c2)cc1	TRHR PAM 37.2 (no result: MBNL1 CUG block, Epigenetic derep, CBFb-RUNX1 inh)

Assay outcomes (PubChem)
